Laboratory results: the supplement of paper PMC8728848
The sample as a whole holds a higher share of the strongest signals than the screen did.

Experiments:
Assay in all cases: glycan array binding signal (z-score within array); higher = stronger binding
Conditions in all cases: glycan notation: IUPAC condensed, linker removed
[1] = molecular target: Fuc(a1-2)Gal(b1-3)GlcNAc(b1-3)[Gal(b1-4)GlcNAc(b1-6)]Gal(b1-4)Glc
How it was run: (§1)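 From the Consortium for Functional Glycomics database, 3228 arrays were curated, keeping only those whose protein sequence was available. Binding is given as a within-array Z-score averaged across arrays sharing a protein sequence and across linkers. Negative Z-scores can be read as non-binding.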

[2] = molecular target: Fuc(a1-2)Gal(b1-4)[Fuc(a1-3)]GlcNAc
How it was run: as §1

[3] = molecular target: Fuc(a1-2)[Gal(a1-3)]Gal(b1-4)GlcNAc(b1-2)Man(a1-3)[Fuc(a1-2)[Gal(a1-3)]Gal(b1-4)GlcNAc(b1-2)Man(a1-6)]Man(b1-4)GlcNAc(b1-4)GlcNAc
How it was run: as §1

[4] = molecular target: Fuc(a1-2)[Gal(a1-3)]Gal(b1-4)GlcNAc(b1-2)Man(a1-3)[Fuc(a1-2)[Gal(a1-3)]Gal(b1-4)GlcNAc(b1-2)Man(a1-6)]Man(b1-4)GlcNAc(b1-4)[Fuc(a1-6)]GlcNAc
How it was run: as §1

[5] = molecular target: Fuc(a1-2)[Gal(a1-3)]Gal(b1-4)[Fuc(a1-3)]Glc
How it was run: as §1

[6] = molecular target: Fuc(a1-2)[GalNAc(a1-3)]Gal(b1-4)GlcNAc(b1-2)Man(a1-3)[Fuc(a1-2)[GalNAc(a1-3)]Gal(b1-4)GlcNAc(b1-2)Man(a1-6)]Man(b1-4)GlcNAc(b1-4)GlcNAc
How it was run: as §1

[7] = molecular target: Fuc(a1-2)[GalNAc(a1-3)]Gal(b1-4)GlcNAc(b1-3)Gal(b1-4)GlcNAc
How it was run: as §1

[8] = molecular target: Fuc(a1-2)[GalNAc(a1-3)]Gal(b1-4)GlcNAc(b1-3)Gal(b1-4)GlcNAc(b1-3)Gal(b1-4)GlcNAc
How it was run: as §1

Gal(b1-3)GlcNAc = molecular target: Gal(b1-3)GlcNAc
How it was run: as §1

[9] = molecular target: Gal(b1-3)GlcNAc(b1-3)Gal(b1-4)Glc
How it was run: as §1

[10] = molecular target: Gal(b1-3)[Neu5Ac(b2-6)]GalNAc
How it was run: as §1

[11] = molecular target: Gal(b1-4)GlcNAc(b1-3)Gal(b1-4)Glc
How it was run: as §1

[12] = molecular target: Gal(b1-4)GlcNAc(b1-3)Gal(b1-4)GlcNAc(b1-3)Gal(b1-4)GlcNAc
How it was run: as §1

[13] = molecular target: GalNAc(a1-3)GalNAc(a1-3)Gal(a1-4)Gal(b1-4)GlcNAc
How it was run: as §1

[14] = molecular target: GalNAc(b1-3)Gal(a1-6)Gal(b1-4)Glc
How it was run: as §1

[15] = molecular target: GlcNAc(a1-4)Gal(b1-4)GlcNAc(b1-3)Gal(b1-4)GlcNAc(b1-3)Gal(b1-4)GlcNAc
How it was run: as §1

[16] = molecular target: GlcNAc(a1-6)Gal(b1-4)GlcNAc
How it was run: as §1

GlcNAc(b1-3)Gal = molecular target: GlcNAc(b1-3)Gal
How it was run: as §1

Kdn(a2-3)Gal(b1-3)GlcNAc = molecular target: Kdn(a2-3)Gal(b1-3)GlcNAc
How it was run: as §1

Man(b1-4)GlcNAc = molecular target: Man(b1-4)GlcNAc
How it was run: as §1

[17] = molecular target: Neu5Ac(a2-3)Gal(b1-3)[Fuc(a1-4)]GlcNAc(b1-3)Gal(b1-3)[Fuc(a1-4)]GlcNAc
How it was run: as §1

Neu5Ac(a2-3)Gal(b1-4)Glc = molecular target: Neu5Ac(a2-3)Gal(b1-4)Glc
How it was run: as §1

[18] = molecular target: Neu5Ac(a2-3)Gal(b1-4)GlcNAc(b1-3)Gal(b1-4)GlcNAc
How it was run: as §1

[19] = molecular target: Neu5Ac(a2-3)Gal(b1-4)GlcNAc(b1-3)GalNAc
How it was run: as §1

[20] = molecular target: Neu5Ac(a2-3)[Neu5Ac(a2-6)]GalNAc
How it was run: as §1

Neu5Ac(a2-6)Gal(b1-4)Glc = molecular target: Neu5Ac(a2-6)Gal(b1-4)Glc
How it was run: as §1

[21] = molecular target: Neu5Ac(a2-6)Gal(b1-4)GlcNAc(b1-3)Gal(b1-4)GlcNAc(b1-3)Gal(b1-4)GlcNAc
How it was run: as §1

[22] = molecular target: Neu5Ac(a2-6)Gal(b1-4)GlcNAc(b1-3)Gal(b1-4)[Fuc(a1-3)]GlcNAc(b1-3)Gal(b1-4)[Fuc(a1-3)]GlcNAc
How it was run: as §1

Neu5Ac(a2-6)GalNAc = molecular target: Neu5Ac(a2-6)GalNAc
How it was run: as §1

[23] = molecular target: Neu5Gc(b2-6)Gal(b1-4)GlcNAc
How it was run: as §1

B1: Gal 3 (Canis lupus) (protein)
chain: MADSFSLNDALSGSGNPNPQGWPGPWGNQPAGAGGYPGASYPGAYPGQAPPGGYPGQAPPGGYPGQAPPGGYPGQAPPGGYPGQAPPGGYPGQAPPGTYPGPTAPAYPGPTAPGTQPGQPSGPGAYPPPGQPSAPGAYPAAGPFGIPAGPLTVPYDLPLPGGVKPRMLITILGTVRPSANRLALDFKRGNDVAFHFNPRFNEDNKRVIVCNTKLDNIWGKEERQAAFPFESGKPFKIQVLVESDHFKVAVNDAHLLQYNHRMKNLPEISKLGISGDIDLTSASYAMI
Question: What does the source list for B1?
Answer: glycan array binding signal (z-score) [1]: -0.147; glycan array binding signal (z-score) [2]: -0.259; glycan array binding signal (z-score) [3]: 7.41; glycan array binding signal (z-score) [4]: 4.22; glycan array binding signal (z-score) [5]: -0.118; glycan array binding signal (z-score) [6]: 7.54; glycan array binding signal (z-score) [7]: 5.05; glycan array binding signal (z-score) [8]: 5.42; glycan array binding signal (z-score) (Gal(b1-3)GlcNAc): -0.231; glycan array binding signal (z-score) [9]: -0.074; glycan array binding signal (z-score) [10]: -0.259; glycan array binding signal (z-score) [11]: 0.512; glycan array binding signal (z-score) [12]: 5.09; glycan array binding signal (z-score) [13]: -0.258; glycan array binding signal (z-score) [14]: -0.254; glycan array binding signal (z-score) [15]: 3.48; glycan array binding signal (z-score) [16]: -0.252; glycan array binding signal (z-score) (GlcNAc(b1-3)Gal): -0.264; glycan array binding signal (z-score) (Kdn(a2-3)Gal(b1-3)GlcNAc): -0.149; glycan array binding signal (z-score) (Man(b1-4)GlcNAc): -0.261; glycan array binding signal (z-score) [17]: -0.23; glycan array binding signal (z-score) (Neu5Ac(a2-3)Gal(b1-4)Glc): -0.247; glycan array binding signal (z-score) [18]: 0.679; glycan array binding signal (z-score) [19]: -0.205; glycan array binding signal (z-score) [20]: -0.261; glycan array binding signal (z-score) (Neu5Ac(a2-6)Gal(b1-4)Glc): -0.246; glycan array binding signal (z-score) [21]: 5.91; glycan array binding signal (z-score) [22]: -0.23; glycan array binding signal (z-score) (Neu5Ac(a2-6)GalNAc): -0.257; glycan array binding signal (z-score) [23]: -0.25
